Assay results as given in PubChem BioAssay AID624125 (The Scripps Research Institute Molecular Screening Center, 2012).
In all, about 360,000 compounds went through this assay and about 2,600 (0.72%) were called active.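 The calls were made as follows: active = inhibition above its plate's cutoff, the mean inhibition of sample wells plus 3 SD (cut at about 27% in these data); inactive = the rest.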 Shown is part of a subset that was picked to be rich in actives.

The compounds below were run against Muscarinic acetylcholine receptor M4 (Homo sapiens) (UniProt P08173) (assay: CHRM4 blockers of acetylcholine calcium response – CHO cells, Fluo-8 calcium fluorescence, primary screen (AID 624125;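 also: 0% = acetylcholine EC80 with DMSO and 100% = DMSO without agonist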)). Settings: CHO-hM4 cells, ACh EC80, Fluo-8 calcium fluorescence; at 3 µM; hits give high values.
Sequence of Muscarinic acetylcholine receptor M4 (Homo sapiens) (P08173 whole entry, looked up): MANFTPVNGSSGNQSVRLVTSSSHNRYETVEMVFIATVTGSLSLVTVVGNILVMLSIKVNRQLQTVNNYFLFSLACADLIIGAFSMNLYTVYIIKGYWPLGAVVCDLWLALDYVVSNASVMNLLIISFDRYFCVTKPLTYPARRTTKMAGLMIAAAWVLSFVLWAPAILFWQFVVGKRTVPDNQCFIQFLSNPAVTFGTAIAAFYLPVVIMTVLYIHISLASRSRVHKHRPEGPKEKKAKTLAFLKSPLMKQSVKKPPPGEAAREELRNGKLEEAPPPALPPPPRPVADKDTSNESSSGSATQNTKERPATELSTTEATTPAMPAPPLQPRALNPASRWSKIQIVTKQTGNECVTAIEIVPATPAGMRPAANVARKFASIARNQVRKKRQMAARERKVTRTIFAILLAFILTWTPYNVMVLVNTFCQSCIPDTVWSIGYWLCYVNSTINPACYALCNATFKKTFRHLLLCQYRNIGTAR
In the case of `Cc1nc2c(OCc3cccc(Cl)c3)cccn2c1N(C)CC1CC1`, the inhibition is reported as 8.19% (inactive).
For `CCc1cc(C(c2ccccc2OC)N2CCOCC2)c(NC(=O)c2ccccc2)s1` (stereo not given), the inhibition was -6.12% (inactive).
For `COC(=O)c1cccc(-n2[nH]nnc2=S)c1`, the inhibition was 2.86% (inactive).
With `COc1ccc(C(O)(C2CCCCC2)C(CN2CCCC2)c2ccccc2)cc1` (stereo not given) the inhibition was 5.79% (inactive).
For `CC(=O)c1ccc(N2CCN(C(=O)c3ccc4nc[nH]c4c3)CC2)cc1`, the inhibition was 4.68% (inactive).
For `CN(C)CC/C=C1\c2ccccc2CSc2ccccc21`, the inhibition was 83% (active).
With `NC(=O)C1(N2CCCC2)CCN(Cc2ccccc2)CC1` the inhibition was -8.47% (inactive).
In the case of `CC(C)(C)N(CC#CCC(O)(c1ccccc1)C1CCCC1)CCO` (stereo not given), the inhibition is reported as 31.3% (active).
In the case of `Cc1cccc(NC(=O)c2nc[nH]c2C(=O)NCC(=O)OCc2ccccc2)c1`, the inhibition is reported as 29.3% (active).
`CCC(=O)Nc1ccc2nc(C)n(Cc3ccccc3Cl)c(=O)c2c1` was tested, and the inhibition was 6.19% (inactive).
In the case of `CCOc1ccc(CN2CCN(Cc3ccc(C)o3)CC2CCO)cc1` (stereo not given), the inhibition is reported as 1.46% (inactive).
With `Cc1cc(C)c(S(=O)(=O)c2cc(F)ccc2C)c(=O)[nH]1` the inhibition was 1.71% (inactive).
With `COc1ccc(CN2CC(C(=O)NCCc3ccc(Cl)cc3)CC2=O)cc1` (stereo not given) the inhibition was -3.66% (inactive).
In the case of `COc1cccc(-c2noc(C3CCCN(C(=O)c4ccc(F)cc4)C3)n2)c1` (stereo not given), the inhibition is reported as -18% (inactive).
With `CCOC(=O)c1cc(-c2ccccc2C)n(Cc2cc(C)no2)n1` the inhibition was 4.03% (inactive).
`Clc1ccc(-c2nnc(-c3ccccc3)nc2N2CCSCC2)cc1` was tested, and the inhibition was -4.43% (inactive).
`COc1cccc(CC(=NO)c2cccc(OC)c2)c1` was tested, and the inhibition was -5.79% (inactive).
`CSCCC1NC(=O)N(CC(=O)Nc2cccc(S(=O)(=O)N3CCCCCC3)c2)C1=O` (stereo not given) was tested, and the inhibition was -15.2% (inactive).
For `CCN(Cc1ccccc1)C(=O)CSc1nc(C)cc2c1C(=O)OC2`, the inhibition was 8.21% (inactive).
In the case of `CC(C)C(NS(=O)(=O)c1cccs1)C(=O)Nc1nc(C(C)(C)C)cs1` (stereo not given), the inhibition is reported as -1.31% (inactive).
In the case of `Cc1ccc(C(=O)NCC(c2cccs2)N(C)C)cc1S(=O)(=O)N1CCOCC1` (stereo not given), the inhibition is reported as 8.72% (inactive).
With `C=CCSc1nc(N)cc(=O)[nH]1` the inhibition was 4.39% (inactive).
For `O=C(CN1CCCCC1)N1c2ccccc2Sc2ccc(C(F)(F)F)cc21`, the inhibition was 97.5% (active).
For `O=C(NCc1ccc2c(c1)OCO2)C1CCCN(S(=O)(=O)c2cccs2)C1` (stereo not given), the inhibition was -10.7% (inactive).
In the case of `CCCC(C(=O)OCCN(CC)CC)(c1ccccc1)c1ccccc1`, the inhibition is reported as 42.8% (active).
For `COc1ccc(C(CNC(=O)c2cccc(S(=O)(=O)Nc3ccc(Br)cc3)c2)N(C)C)cc1` (stereo not given), the inhibition was 1.87% (inactive).
With `O=C(CC1Oc2ccccc2NC1=O)NCCCN1CCN(Cc2ccccc2)CC1` (stereo not given) the inhibition was -1.94% (inactive).
`COc1ccccc1C(CNC(=O)c1cccc(S(=O)(=O)Nc2ccc(F)cc2)c1)N(C)C` (stereo not given) was tested, and the inhibition was 48.7% (active).
With `NC1=NC(=O)S/C1=C\c1ccc(O)cc1` the inhibition was 0.37% (inactive).
`CCN(CC)CCNCC(=O)Nc1ccc(Oc2ccccc2)cc1` was tested, and the inhibition was -0.82% (inactive).
`O=C1/C(=C\c2ccc([N+](=O)[O-])cc2)CS(=O)(=O)C/C1=C/c1ccc([N+](=O)[O-])cc1` was tested, and the inhibition was 26.7% (active).
With `CC(C)c1cc(C(=O)N/N=C/c2ccoc2)c(O)c(C(C)C)c1` the inhibition was 5.01% (inactive).
`Cc1ccc(C)c(NC(=O)C(OC(=O)c2ccc(C)s2)c2ccccc2)c1` (stereo not given) was tested, and the inhibition was -13.1% (inactive).
`CCCCNc1c(-c2cccc(Sc3ccc(OC)cc3)c2)nc2ccccn12` was tested, and the inhibition was 48.5% (active).
In the case of `O=C(/C=C/c1ccc(Cl)cc1)Nc1ccc(S(=O)(=O)Nc2ncccn2)cc1`, the inhibition is reported as 0.88% (inactive).
For `Cc1ccc(C)c(N2CCN(C(=O)CCc3nc(-c4cccc(C(F)(F)F)c4)no3)CC2)c1`, the inhibition was -9.53% (inactive).
In the case of `CC(=O)N[C@@H](C)C(=O)N1CCC(n2nccc2NC(=O)CCCc2ccccc2)CC1`, the inhibition is reported as -1.73% (inactive).
With `OC[C@@H]1CN(Cc2ccc(-c3ccccc3)cc2)C[C@H](n2cnc3c(NC4CCCC4)ncnc32)O1` the inhibition was 19.1% (inactive).
In the case of `COc1ccccc1C(=O)NC(=O)COC(=O)c1ccco1`, the inhibition is reported as -3.72% (inactive).
In the case of `COc1ccc(NS(=O)(=O)c2ccc(Oc3c(C#N)cccc3C#N)cc2)cc1`, the inhibition is reported as 15% (inactive).
With `Cc1ccc(S(=O)(=O)N2CCCCC2)cc1NC(=O)CCNC(=O)c1ccccc1Cl` the inhibition was -5.04% (inactive).
`C[C@H]1CN([C@@H](C)CO)C(=O)CCCn2nncc2CO[C@@H]1CN(C)S(=O)(=O)c1cccc(C#N)c1` was tested, and the inhibition was -12.9% (inactive).
For `CCOC(=O)C1CCN(C(=O)Cn2nc(C)c3c(C)n(-c4ccccc4)nc3c2=O)CC1`, the inhibition was 9.38% (inactive).
With `Cc1ccc(NC(=O)COC(=O)C2C3CC4OC(=O)C2C4C3)cc1Cl` (stereo not given) the inhibition was 15.9% (inactive).
For `Cc1sc2ncnc(N3CCC(C(=O)Nc4ccc(F)cc4Cl)CC3)c2c1C`, the inhibition was 46.6% (active).
For `COc1ccccc1S(=O)(=O)NCc1ccc(C(=O)N(C)Cc2ccc(F)cc2)cc1`, the inhibition was 0.25% (inactive).
In the case of `CC(=O)N1CCCc2cc(S(=O)(=O)N3CCCC(C(=O)N4CCN(c5cccc(Cl)c5)CC4)C3)ccc21` (stereo not given), the inhibition is reported as 43.8% (active).
For `CC(C)c1ccc(OCC(O)CN2CCN(c3ccccn3)CC2)cc1` (stereo not given), the inhibition was -9.52% (inactive).
`ON=C1/C(=N\O)CC2(C/C1=N/O)OCCO2` was tested, and the inhibition was 10.7% (inactive).
In the case of `O=C(CNS(=O)(=O)c1ccc(Br)s1)NCc1ccc2c(c1)OCO2`, the inhibition is reported as 1.5% (inactive).
With `C=CC1=C(C(=O)O)N2C(=O)[C@@H](NC(=O)/C(=N\OCC(=O)O)c3csc(N)n3)[C@H]2SC1` the inhibition was -25.2% (inactive).
In the case of `C=C(C)c1cccc(C(C)(C)NC(=O)N2CCN(c3ncccn3)CC2)c1`, the inhibition is reported as 6.08% (inactive).
With `Cc1n[nH]c(=O)n1-c1ccc(Oc2ccccc2)cc1` the inhibition was -7.75% (inactive).
With `CCOc1ccc(NS(=O)(=O)c2ccc(C(=O)NC3CCN(Cc4ccccc4)CC3)cc2)cc1` the inhibition was 6.63% (inactive).
With `CCCCCCC(O)(CCN1CCCCC1)c1ccccc1` (stereo not given) the inhibition was 88.2% (active).
In the case of `Cc1cc(CN(C)C(=O)c2cc(COc3ccc(C)c(C)c3)on2)n[nH]1`, the inhibition is reported as -2.16% (inactive).
With `Cc1cc([N+](=O)[O-])c(=O)[nH]c1C` the inhibition was 3.71% (inactive).
In the case of `CCCCOc1ccc(C(C)(O)CCN2CCOCC2)cc1` (stereo not given), the inhibition is reported as 3.58% (inactive).
With `Cc1n[nH]c(=O)c2c(NC(=O)CSc3cc(Cl)ccc3Cl)oc(C)c12` the inhibition was -3.66% (inactive).
For `O=C(CN1CCc2ccccc21)NC(c1ccccc1)c1ccccc1`, the inhibition was -1.96% (inactive).
For `O=C(O)C1CCN1C1CCCCC1` (stereo not given), the inhibition was 2.3% (inactive).
For `O=C(C[C@H]1C/C=C\C[C@@H](NC(=O)OCC2c3ccccc3-c3ccccc32)C(=O)O[C@@H](c2ccccc2)CNC1=O)N[C@H](CO)Cc1ccccc1`, the inhibition was -3.13% (inactive).
In the case of `N=c1c2c3c(sc2nc2n1CCCCC2)CCCC3`, the inhibition is reported as 46.3% (active).
In the case of `Clc1cccc(Cl)c1Cn1nnc(-c2cccs2)n1`, the inhibition is reported as -3.16% (inactive).
In the case of `COc1ccc(NC(=O)C[C@H]2C(=O)N(CCc3ccccc3)C[C@@H]2C)cc1`, the inhibition is reported as -7.17% (inactive).
`COc1ccccc1NC(=O)COC(=O)Cc1ccc(S(=O)(=O)N2CCCCC2)s1` was tested, and the inhibition was -3.41% (inactive).
For `CC(=O)c1c(C)[nH]c(C(=O)OCC(=O)Nc2c(C)cccc2C)c1C`, the inhibition was 4.68% (inactive).
With `CCOc1cc(CNCc2ccccn2)ccc1OCC(=O)NC(C)(C)C` the inhibition was 1% (inactive).
With `CC(OC(=O)c1ccc(NS(=O)(=O)c2ccc3[nH]c(=O)[nH]c3c2)cc1)C(=O)Nc1cccc(Cl)c1Cl` (stereo not given) the inhibition was 5.91% (inactive).
With `CC(C)CCN1C(=O)c2ccc(C(=O)Nc3cccc(S(N)(=O)=O)c3)cc2C1=O` the inhibition was 4.89% (inactive).
With `CCC1C=C(c2ccccc2)C=CN=C1N(CC)CC` (stereo not given) the inhibition was 35% (active).
`COCCN1C(=O)C(=O)/C(=C(/O)c2ccc(S(=O)(=O)N3CCCCC3)cc2)C1c1ccc(OC)c(OC)c1` (stereo not given) was tested, and the inhibition was -5.56% (inactive).
With `O=C(COc1ccc(F)cc1Br)NCC1COc2ccccc2O1` (stereo not given) the inhibition was 3.31% (inactive).
`CCNS(=O)(=O)c1ccc(NC(=O)Nc2cccc(C(F)(F)F)c2)cc1` was tested, and the inhibition was 30.8% (active).
In the case of `COc1cc(-c2noc(C3CCCN(S(=O)(=O)c4cccc(Cl)c4)C3)n2)cc(OC)c1OC` (stereo not given), the inhibition is reported as 30.5% (active).
In the case of `COc1ccc(C(CCN(Cc2ccc(OC)c(OC)c2)C(=O)CCl)c2ccccc2)cc1` (stereo not given), the inhibition is reported as -0.52% (inactive).
With `COc1cccc(/C=N/Nc2cc(C)nc(-c3ccccc3O)n2)c1O` the inhibition was 28.3% (active).
In the case of `CN(C)CCCNC(=O)c1cc(C(=O)Cc2ccc(Cl)cc2)c[nH]1`, the inhibition is reported as -5.01% (inactive).
With `C=CCOC(=O)C1=C(C)N=C2SCCC(=O)N2C1/C=C/c1ccccc1OC` (stereo not given) the inhibition was 1.49% (inactive).
In the case of `Cc1ccccc1C(OCC(O)CN1CCCCC1CCO)c1ccccc1` (stereo not given), the inhibition is reported as 8.86% (inactive).
In the case of `Cc1cccc(C)c1NC(=O)c1ccc(CN2CCc3ccccc3C2)cc1`, the inhibition is reported as 12.8% (inactive).
In the case of `Cc1ccc(C(=O)NC(=S)Nc2ccc3[nH]c(=O)[nH]c3c2)cc1C`, the inhibition is reported as -8.35% (inactive).
For `CC(C(=O)Nc1ccc(S(=O)(=O)N2CCCC2)cc1)N(C)Cc1ccc(F)cc1` (stereo not given), the inhibition was -3.14% (inactive).
In the case of `C=CCn1cc(Cl)cc(C(=O)Nc2ccccc2)c1=O`, the inhibition is reported as 1.16% (inactive).
`CCOc1ccccc1NC(=S)C(=C([O-])c1ccc2c(c1)OCCO2)[n+]1ccc(CC)cc1` was tested, and the inhibition was -1.01% (inactive).
In the case of `Nc1ccc(SCCN2C(=O)c3ccccc3C2=O)cc1`, the inhibition is reported as 2.61% (inactive).
`CCOC(=O)C1(Cc2ccccc2C)CCCN(C(=O)CN2C(=O)CSC2=O)C1` (stereo not given) was tested, and the inhibition was 4.46% (inactive).
For `CS(=O)(=O)N1CCN(CC(=O)NC2CCCC2)CC1`, the inhibition was 1.25% (inactive).
For `Cc1ccc2c(C)c(C(=O)N(C)Cc3ccncn3)oc2c1C`, the inhibition was -3% (inactive).
`O=C(Nn1cnc2ccccc2c1=O)c1ccc(F)cc1Cl` was tested, and the inhibition was 0.01% (inactive).
